Results reported in PubChem BioAssay (EPA / NIEHS).
Records with an inconclusive call do not appear. Calls of active or inactive are those of the source. How the source made its calls, unless noted: active means hit-call score of the fitted dose curve at least 0.9, where 1 is the maximum; inactive means score below 0.9.

Columns and labels:
[1] = biological target: Paired box protein Pax-6 (Homo sapiens) (UniProt P26367); assay: ATG_Pax6_CIS: Attagene CIS-FACTORIAL HepG2 Assay for human Paired Box 6 (PAX6) (AID 2282956); details: HepG2 CIS-FACTORIAL PAX6 reporter transcription, RNA readout; actives raise or lower the signal
Chain of Paired box protein Pax-6 (Homo sapiens) (P26367 whole entry, looked up): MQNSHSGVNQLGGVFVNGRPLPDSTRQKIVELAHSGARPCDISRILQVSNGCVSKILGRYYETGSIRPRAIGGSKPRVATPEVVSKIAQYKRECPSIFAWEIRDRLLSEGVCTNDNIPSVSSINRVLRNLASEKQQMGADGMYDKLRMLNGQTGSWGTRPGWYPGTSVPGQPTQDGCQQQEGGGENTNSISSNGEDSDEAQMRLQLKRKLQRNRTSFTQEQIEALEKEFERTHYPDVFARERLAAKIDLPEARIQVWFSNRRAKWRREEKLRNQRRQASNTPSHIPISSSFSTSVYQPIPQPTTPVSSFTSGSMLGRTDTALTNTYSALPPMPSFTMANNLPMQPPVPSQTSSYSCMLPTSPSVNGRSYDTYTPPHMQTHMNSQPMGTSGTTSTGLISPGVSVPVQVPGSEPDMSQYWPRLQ
Method in brief: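 Readout: reporter transcript fluorescence after RT-PCR and capillary electrophoresis. Cells: HepG2, transiently transfected with cis-regulated MRTUs. Exposure 24 h. Gain or loss of signal fitted bidirectionally relative to DMSO.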

[2] = ATG_PXRE_CIS: Attagene CIS-FACTORIAL HepG2 Assay for human Pregnane X Receptor Element (PXRE) (AID 2282957); details: HepG2 Attagene CIS-FACTORIAL PXRE reporter, mRNA; actives raise or lower the signal
Method in brief: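 Reporter transcripts under endogenous PXR-responsive cis-regulation quantified from total RNA of transfected HepG2 cells 24 h post-dosing, via RT-PCR with fluorescent primer extension and capillary electrophoresis. Gain or loss of signal fitted against DMSO baseline.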

[3] = ATG_PPRE_CIS: Attagene CIS-FACTORIAL HepG2 Assay for human Peroxisome Proliferator-activated Response Element (PPRE) (AID 2282958); details: HepG2 PPRE cis-element reporter, Attagene transcription factor profiling; actives raise or lower the signal
Method in brief: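 HepG2 cells transiently transfected with multiplexed cis-element reporter units measure endogenous transcription factor activity. After 24 h compound exposure, reporter mRNA is quantified by RT-PCR, 6-FAM labeling, HpaI digestion and capillary electrophoresis; bidirectional fits are made against DMSO baseline.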

[4] = ATG_RORE_CIS: Attagene CIS-FACTORIAL HepG2 Assay for human RAR-related Orphan Receptor Element (RORE) (AID 2282959); details: HepG2 Attagene cis-factorial RORE reporter, mRNA; actives raise or lower the signal
Method in brief: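 HepG2 cells transiently transfected with multiple cis-element reporter transcription units, exposed to chemical for 24 h. Reporter mRNA quantified by RT-PCR, 6-FAM primer-extension labeling, HpaI digestion and capillary electrophoresis; bidirectional fit versus DMSO baseline.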

[5] = ATG_Sox_CIS: Attagene CIS-FACTORIAL HepG2 Assay for human SRY-box transcription factor (SOX) (AID 2282960); details: HepG2 Attagene cis-factorial SOX reporter, mRNA; actives raise or lower the signal
Method in brief: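 HepG2 cells transiently transfected with cis-element-driven multiple reporter transcription units, dosed 24 h; reporter mRNA measured by RT-PCR, FAM labelling, HpaI digestion and capillary electrophoresis. Bidirectional fit versus DMSO baseline.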

[6] = biological target: Transcription factor Sp1 (Homo sapiens) (UniProt P08047); assay: ATG_Sp1_CIS: Attagene CIS-FACTORIAL HepG2 Assay for human Specificity Protein 1 (Sp1) (AID 2282961); details: HepG2 Sp1 cis-reporter transcription, actives raise or lower the signal
Chain of Transcription factor Sp1 (Homo sapiens) (P08047 whole entry, looked up): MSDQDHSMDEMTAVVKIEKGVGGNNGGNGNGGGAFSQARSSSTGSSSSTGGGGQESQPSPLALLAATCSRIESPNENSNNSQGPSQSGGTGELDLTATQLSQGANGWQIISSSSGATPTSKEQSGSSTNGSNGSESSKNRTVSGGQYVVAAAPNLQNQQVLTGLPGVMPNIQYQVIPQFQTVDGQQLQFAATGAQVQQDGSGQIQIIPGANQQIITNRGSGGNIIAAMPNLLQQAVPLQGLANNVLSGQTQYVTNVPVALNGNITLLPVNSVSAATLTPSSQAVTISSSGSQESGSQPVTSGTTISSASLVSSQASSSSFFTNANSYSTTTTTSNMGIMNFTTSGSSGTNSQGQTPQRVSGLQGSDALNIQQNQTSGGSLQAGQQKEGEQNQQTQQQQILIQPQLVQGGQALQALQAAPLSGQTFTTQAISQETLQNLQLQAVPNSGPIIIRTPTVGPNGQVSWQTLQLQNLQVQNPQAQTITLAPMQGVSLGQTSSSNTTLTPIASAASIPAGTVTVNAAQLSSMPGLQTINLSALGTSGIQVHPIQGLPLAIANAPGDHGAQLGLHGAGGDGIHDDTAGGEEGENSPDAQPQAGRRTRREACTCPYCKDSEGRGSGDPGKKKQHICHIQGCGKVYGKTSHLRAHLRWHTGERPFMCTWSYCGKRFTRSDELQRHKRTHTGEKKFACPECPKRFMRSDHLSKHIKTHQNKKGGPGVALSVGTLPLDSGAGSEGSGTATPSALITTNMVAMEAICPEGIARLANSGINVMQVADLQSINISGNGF
Method in brief: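 HepG2 cells transiently transfected with multiple reporter transcription units driven by cis-regulatory elements; Sp1-responsive reporter mRNA measured 24 h after dosing by RT-PCR and capillary electrophoresis fluorescence, fitted bidirectionally against DMSO baseline.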

[7] = ATG_SREBP_CIS: Attagene CIS-FACTORIAL HepG2 Assay for human Sterol Regulatory Element Binding (SREBP) (AID 2282962); details: HepG2 Attagene cis-factorial SREBP reporter, mRNA; actives raise or lower the signal
Method in brief: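 Readout: fluorescent reporter-transcript peaks resolved by capillary electrophoresis after RT-PCR. Cells were human HepG2 carrying transfected cis-promoter reporter constructs, dosed for 24 h. Gain or loss of signal was fitted against DMSO controls.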

[8] = biological target: Signal transducer and activator of transcription 3 (Homo sapiens) (UniProt P40763); assay: ATG_STAT3_CIS: Attagene CIS-FACTORIAL HepG2 Assay for human Signal Transducer and Activator of Transcription 3 (STAT3) (AID 2282963); details: HepG2, Attagene cis-factorial STAT3 reporter transcription; actives raise or lower the signal
Chain of Signal transducer and activator of transcription 3 (Homo sapiens) (P40763 whole entry, looked up, the tested form may be a part): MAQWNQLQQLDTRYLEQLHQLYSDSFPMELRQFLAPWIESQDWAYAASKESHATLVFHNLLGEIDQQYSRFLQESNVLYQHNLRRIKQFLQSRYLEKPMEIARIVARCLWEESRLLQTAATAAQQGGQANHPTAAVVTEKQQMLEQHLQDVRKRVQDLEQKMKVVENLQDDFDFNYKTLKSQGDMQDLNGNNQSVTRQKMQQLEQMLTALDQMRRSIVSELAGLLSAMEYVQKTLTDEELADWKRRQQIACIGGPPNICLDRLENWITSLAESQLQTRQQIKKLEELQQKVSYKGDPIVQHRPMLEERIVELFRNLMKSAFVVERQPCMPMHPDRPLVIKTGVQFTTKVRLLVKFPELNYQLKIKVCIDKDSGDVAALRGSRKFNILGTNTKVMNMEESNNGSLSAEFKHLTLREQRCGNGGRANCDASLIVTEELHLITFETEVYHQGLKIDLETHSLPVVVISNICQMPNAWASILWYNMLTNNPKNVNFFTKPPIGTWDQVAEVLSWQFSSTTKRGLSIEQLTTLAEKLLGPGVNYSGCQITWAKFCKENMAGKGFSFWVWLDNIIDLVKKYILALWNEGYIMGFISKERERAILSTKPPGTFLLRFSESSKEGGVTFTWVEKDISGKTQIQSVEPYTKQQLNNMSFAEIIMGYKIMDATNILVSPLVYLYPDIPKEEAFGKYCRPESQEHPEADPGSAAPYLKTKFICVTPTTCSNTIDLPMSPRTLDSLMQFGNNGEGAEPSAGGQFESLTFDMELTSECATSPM
Method in brief: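 Fluorescence intensity of 6-FAM-labelled reporter fragments, separated by capillary electrophoresis after RT-PCR, gave the signal. Cells were HepG2 transfected with cis-element reporter units and treated 24 h; fitting was bidirectional relative to DMSO.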

[9] = ATG_TA_CIS: Attagene CIS-FACTORIAL HepG2 Assay for human TA Basal Promoter (AID 2282964); details: HepG2 Attagene CIS-factorial TA basal promoter reporter; actives raise or lower the signal
Method in brief: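 Transfected HepG2, 24 h compound exposure; RNA → RT-PCR → FAM primer extension → HpaI cut → CE fluorescence. Gain/loss-of-signal fitted against DMSO negative control. Background-control readout.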

[10] = ATG_TCF_b_cat_CIS: Attagene CIS-FACTORIAL HepG2 Assay for human T-Cell-Factor with beta-catenin (TCF/b-cat) (AID 2282965); details: HepG2 TCF/beta-catenin cis-reporter transcription, actives raise or lower the signal
Method in brief: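 HepG2, transient MRTU transfection, cis-element-driven reporters (endogenous TFs). 24 h compound exposure. Readout: reporter mRNA by RT-PCR + 6-FAM primer extension, HpaI digest, capillary electrophoresis. Gain/loss fit vs DMSO baseline.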

[11] = ATG_TAL_CIS: Attagene CIS-FACTORIAL HepG2 Assay for human TAL Basal Promoter (AID 2282966); details: HepG2 Attagene cis-factorial TAL promoter reporter; actives raise or lower the signal;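 further: background control endpoint measuring basal TAL promoter reporter mRNA not a specific factor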
Method in brief: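 Background-control endpoint: basal TAL promoter reporter transcripts in transiently transfected HepG2, measured 24 h after dosing. Read-out by RT-PCR with fluorescent primer extension and capillary electrophoresis; gain or loss of signal fitted relative to DMSO.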

[12] = ATG_TGFb_CIS: Attagene CIS-FACTORIAL HepG2 Assay for human Transforming Growth Factor (TGF) (AID 2282967); details: HepG2 Attagene CIS TGFb reporter, mRNA transcription; actives raise or lower the signal
Method in brief: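 Readout: fluorescently labeled reporter cDNA fragments resolved by capillary electrophoresis after RT-PCR. Transfected HepG2 cells dosed for 24 h; endogenous TF activity at TGFB1-linked cis element; gain or loss fitted relative to DMSO.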

[13] = ATG_VDRE_CIS: Attagene CIS-FACTORIAL HepG2 Assay for human Vitamin D Receptor Element (VDRE) (AID 2282968); details: HepG2 VDRE cis-reporter transcription, actives raise or lower the signal
Method in brief: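 Compounds were applied for 24 h to HepG2 cells transfected with promoter-regulated reporter units. Total RNA was reverse-transcribed, and reporter amplicons were fluorescently labelled and sized by capillary electrophoresis.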

[14] = biological target: X-box-binding protein 1 (Homo sapiens) (UniProt P17861); assay: ATG_Xbp1_CIS: Attagene CIS-FACTORIAL HepG2 Assay for human X-box Binding Protein 1 (XBP1) (AID 2282972); details: HepG2 XBP1 cis-element reporter, Attagene multiplex; actives raise or lower the signal
Chain of X-box-binding protein 1 (Homo sapiens) (P17861 whole entry, looked up, the tested form may be a part): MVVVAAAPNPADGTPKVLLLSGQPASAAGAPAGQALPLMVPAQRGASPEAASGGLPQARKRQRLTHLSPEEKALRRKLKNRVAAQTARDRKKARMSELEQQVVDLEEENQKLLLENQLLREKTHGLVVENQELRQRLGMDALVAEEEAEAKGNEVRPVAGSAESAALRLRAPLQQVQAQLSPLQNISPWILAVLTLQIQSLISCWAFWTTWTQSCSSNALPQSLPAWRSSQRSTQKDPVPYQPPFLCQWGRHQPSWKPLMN
Method in brief: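 Read-out: fluorescent reporter mRNA fragments resolved by capillary electrophoresis after RT-PCR. Human HepG2 liver cells carried transfected cis-promoter reporter units and were exposed to chemicals for 24 hours. Gain or loss of signal fitted relative to DMSO baseline.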

[15] = ATG_M_19_TRANS: Attagene TRANS-FACTORIAL HepG2 Assay for M19 Transcription Factor (Internal Marker) (AID 2282974; active means hit-call score of the fitted dose curve at least 0.9, where 1 is the maximum); details: HepG2 Attagene TRANS-FACTORIAL M19 internal marker reporter
Method in brief: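 HepG2 cells transiently transfected with multiple GAL4-UAS reporter transcription units were exposed to chemicals for 24 h. Reporter mRNA was read by RT-PCR, 6-FAM primer extension, HpaI digestion and capillary electrophoresis; gain of signal fitted relative to DMSO.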

[16] = ATG_GAL4_TRANS: Attagene TRANS-FACTORIAL HepG2 Assay for GAL4 (Internal Marker) (AID 2282976; active means hit-call score of the fitted dose curve at least 0.9, where 1 is the maximum); details: HepG2 Attagene TRANS GAL4 internal marker reporter
Method in brief: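 In transfected human HepG2 liver cells dosed 24 h, GAL4 reporter mRNA serves as a baseline marker. Detection by RT-PCR with fluorescent capillary electrophoresis, activity fitted upward relative to DMSO.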

[17] = biological target: Nuclear receptor subfamily 1 group I member 3 (Homo sapiens) (UniProt Q14994); assay: ATG_CAR_TRANS: Attagene TRANS-FACTORIAL HepG2 Assay for human Constitutive Androstane Receptor (CAR) (AID 2282969; active means hit-call score of the fitted dose curve at least 0.9, where 1 is the maximum;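 further: activators raise reporter mRNA above DMSO so AC50 marks induction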); details: HepG2 Attagene TRANS-FACTORIAL CAR reporter
Chain of Nuclear receptor subfamily 1 group I member 3 (Homo sapiens) (Q14994 whole entry, looked up, the tested form may be a part): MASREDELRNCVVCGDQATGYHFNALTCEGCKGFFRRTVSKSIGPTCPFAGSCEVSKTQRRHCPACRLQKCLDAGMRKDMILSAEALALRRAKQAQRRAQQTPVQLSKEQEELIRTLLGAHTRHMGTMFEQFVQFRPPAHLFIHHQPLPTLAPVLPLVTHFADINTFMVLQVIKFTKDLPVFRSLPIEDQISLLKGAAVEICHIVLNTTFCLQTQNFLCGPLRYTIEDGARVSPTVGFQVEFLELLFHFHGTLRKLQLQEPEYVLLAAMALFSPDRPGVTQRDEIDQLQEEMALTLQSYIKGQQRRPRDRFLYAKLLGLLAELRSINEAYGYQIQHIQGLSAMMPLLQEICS
Method in brief: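 Transiently transfected HepG2, multiplex TRANS reporters (CAR-Gal4 chimera driving GAL4-UAS reporter). 24 h dosing. Readout: reporter transcript by RT-PCR + capillary electrophoresis, fluorescence intensity; positive direction vs DMSO.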

[18] = biological target: Estrogen-related receptor gamma (Homo sapiens) (UniProt P62508); assay: ATG_ERRg_TRANS: Attagene TRANS-FACTORIAL HepG2 Assay for human Estrogen-Related Receptor gamma (ERRg) (AID 2282977; active means hit-call score of the fitted dose curve at least 0.9, where 1 is the maximum;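 further: hits increase reporter signal over DMSO so potencies reflect activators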); details: HepG2 Attagene TRANS reporter, ERRg transactivation
Chain of Estrogen-related receptor gamma (Homo sapiens) (P62508 whole entry, looked up, the tested form may be a part): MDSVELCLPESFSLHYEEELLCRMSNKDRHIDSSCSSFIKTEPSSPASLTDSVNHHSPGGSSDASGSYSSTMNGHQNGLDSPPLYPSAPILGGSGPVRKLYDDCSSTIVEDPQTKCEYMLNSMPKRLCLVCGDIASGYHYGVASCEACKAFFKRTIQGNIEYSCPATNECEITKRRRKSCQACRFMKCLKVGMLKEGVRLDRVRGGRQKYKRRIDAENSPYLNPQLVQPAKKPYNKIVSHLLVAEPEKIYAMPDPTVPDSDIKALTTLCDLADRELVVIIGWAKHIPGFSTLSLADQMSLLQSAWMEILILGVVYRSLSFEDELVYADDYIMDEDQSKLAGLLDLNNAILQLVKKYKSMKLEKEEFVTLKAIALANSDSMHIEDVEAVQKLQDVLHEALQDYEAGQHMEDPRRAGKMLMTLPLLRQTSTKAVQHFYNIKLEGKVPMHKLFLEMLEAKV
Method in brief: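 Induction of reporter transcripts through a chimeric NR-Gal4 protein is quantified in transfected human HepG2 liver cells after 24 h chemical exposure, using RT-PCR with capillary electrophoresis detection and DMSO as baseline.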

[19] = biological target: Steroid hormone receptor ERR1 (Homo sapiens) (UniProt P11474); assay: ATG_ERRa_TRANS: Attagene TRANS-FACTORIAL HepG2 Assay for human Estrogen-Related Receptor alpha (ERRa) (AID 2282971; active means hit-call score of the fitted dose curve at least 0.9, where 1 is the maximum); details: HepG2 Attagene TRANS reporter, ERRa transactivation
Chain of Steroid hormone receptor ERR1 (Homo sapiens) (P11474 whole entry, looked up, the tested form may be a part): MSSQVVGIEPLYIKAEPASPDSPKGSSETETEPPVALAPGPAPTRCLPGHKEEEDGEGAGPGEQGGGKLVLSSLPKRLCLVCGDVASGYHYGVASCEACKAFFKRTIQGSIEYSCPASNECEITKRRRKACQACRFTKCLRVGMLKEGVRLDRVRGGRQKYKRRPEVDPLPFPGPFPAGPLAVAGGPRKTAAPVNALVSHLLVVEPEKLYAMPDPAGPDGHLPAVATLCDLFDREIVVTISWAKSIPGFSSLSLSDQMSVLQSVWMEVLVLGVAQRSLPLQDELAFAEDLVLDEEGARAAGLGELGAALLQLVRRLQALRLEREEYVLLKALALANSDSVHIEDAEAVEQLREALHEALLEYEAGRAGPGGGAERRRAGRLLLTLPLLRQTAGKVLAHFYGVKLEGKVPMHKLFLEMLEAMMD
Method in brief: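 Reporter transcripts from ERRa-Gal4 chimera activity measured in transiently transfected human HepG2 cells 24 hours after dosing, using RT-PCR with 6-FAM primer extension, HpaI digestion and capillary electrophoresis; DMSO is baseline.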

[20] = biological target: Glucocorticoid receptor (Homo sapiens) (UniProt P04150); assay: ATG_GR_TRANS: Attagene TRANS-FACTORIAL HepG2 Assay for human Glucocorticoid Receptor (GR) (AID 2282978; active means hit-call score of the fitted dose curve at least 0.9, where 1 is the maximum;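 further: activators score as hits since higher reporter transcript over DMSO is fitted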); details: HepG2 Attagene TRANS GR reporter, mRNA transcription
Chain of Glucocorticoid receptor (Homo sapiens) (P04150 whole entry, looked up, the tested form may be a part): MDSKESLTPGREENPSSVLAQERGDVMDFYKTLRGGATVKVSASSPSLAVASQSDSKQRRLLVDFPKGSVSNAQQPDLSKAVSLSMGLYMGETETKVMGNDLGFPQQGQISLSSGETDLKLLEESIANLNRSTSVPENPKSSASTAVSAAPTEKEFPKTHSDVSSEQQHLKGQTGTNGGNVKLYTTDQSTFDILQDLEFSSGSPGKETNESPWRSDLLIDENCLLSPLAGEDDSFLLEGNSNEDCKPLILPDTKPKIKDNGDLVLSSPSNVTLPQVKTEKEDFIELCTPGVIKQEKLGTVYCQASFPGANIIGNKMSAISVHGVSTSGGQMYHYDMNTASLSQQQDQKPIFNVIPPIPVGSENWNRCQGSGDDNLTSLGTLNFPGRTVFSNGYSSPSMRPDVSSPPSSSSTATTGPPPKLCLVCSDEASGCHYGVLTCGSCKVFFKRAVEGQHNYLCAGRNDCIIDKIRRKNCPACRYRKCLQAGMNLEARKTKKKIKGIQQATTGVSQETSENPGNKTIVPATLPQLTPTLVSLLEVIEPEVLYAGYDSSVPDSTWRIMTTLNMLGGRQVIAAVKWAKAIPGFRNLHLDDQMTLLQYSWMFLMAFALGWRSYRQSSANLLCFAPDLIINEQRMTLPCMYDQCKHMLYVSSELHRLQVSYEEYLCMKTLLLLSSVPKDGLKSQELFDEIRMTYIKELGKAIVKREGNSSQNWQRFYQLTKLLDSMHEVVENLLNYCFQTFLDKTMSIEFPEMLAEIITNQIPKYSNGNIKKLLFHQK
Method in brief: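 HepG2 cells transiently transfected with multiplexed reporter units in which chimeric NR-GAL4 proteins drive GAL4-UAS reporters; 24 h compound exposure. Reporter mRNA measured by RT-PCR, 6-FAM labelling, HpaI digestion and capillary electrophoresis; gain-of-signal fitted versus DMSO.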

Measured: AC50

CC(C)CC(C)CC(O)CC(C)C (stereo not given)
not listed: [17] | [18] | [19] | [20]
inactive: all other assays above

CN(C)CCOC(C)(c1ccccc1)c1ccccn1 (stereo not given)
active: [2] 100 µM
not listed: [19] | [20]
inactive: all other assays above

CC(C)(N=C=O)c1cccc(C(C)(C)N=C=O)c1
active: [2] 13.1 µM
not listed: [15] | [17]
inactive: all other assays above

CCCCCCC(CO)CCCC (stereo not given)
active: [2] 33.4 µM
not listed: [16] | [17] | [18] | [19]
inactive: all other assays above

Nc1ccc(Cl)c([N+](=O)[O-])c1
active: [2] 37.6 µM
not listed: [17] | [18] | [19]
inactive: all other assays above

CCN(CCC#N)c1ccc(N=Nc2ccc([N+](=O)[O-])cc2)cc1
not listed: [14] | [15] | [19] | [20]
inactive: all other assays above

Cc1c(C2(c3cc(Br)c(O)c(Br)c3C)OS(=O)(=O)c3ccccc32)cc(Br)c(O)c1Br
active: [2] 11 µM | [13] 22.7 µM
not listed: [17] | [19]
inactive: all other assays above

c1ccc2[nH]cnc2c1
not listed: [17] | [18] | [19] | [20]
inactive: all other assays above
